# Assay results: PubChem BioAssay (Tox21)
# Unmarked numbers belong to inactive results. Records with an inconclusive call do not appear. A call without a number means that no potency is given here. Active and inactive are the calls of the source. Unless noted, the call rests on the fitted dose curve; in most records, active means well fitted curve in the direction sought with a large enough effect in the repeat runs; inconclusive means weak or mixed curves; inactive means no such curve, though single readings can be large; an effect the other way counts as inactive or inconclusive.
# Columns and labels:
# [1] = qHTS assay to identify small molecule agonists of H2AX - cell viability counter screen (AID 1224847; calls by dose curve; further: top concentration of the series differs between compounds; nearly all actives have a fitted effect of over 30% in size)
# Outline: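 Compounds tested at 15 concentrations were incubated 3 hr at 37C with wild-type CHO-K1 cells; cellular ATP-based luminescence (CellTiter-Glo) indicated viability.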
# [2] = qHTS RealTime-Glo MT Cell Viability Assay in HepG2 cells - 24 hour (AID 1224867); further: nearly all actives have a fitted effect of over 50% in size
# Outline: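 Luminescence read-out: viable HepG2 cells reduce a prosubstrate to a NanoLuc substrate, giving a signal proportional to live cell number. Reads taken at 0, 8, 16, 24, 32 and 40 h of compound exposure at 37 C.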
# [3] = qHTS RealTime-Glo MT Cell Viability Assay in HEK293 cells - 32 hour (AID 1224868); further: top concentration of the series differs between compounds; nearly all actives have a fitted effect of over 50% in size
# Outline: (§1)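 Nonlytic real-time viability readout: viable cells convert prosubstrate to NanoLuc substrate, giving luminescence proportional to live cell number. HEK293, 600 cells/well, compound added after 5 h, continuous culture at 37 C.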
# [4] = A CellTox Green Cytotoxicity Assay to monitor cytotoxicity in HEK293 cells - 0 hour (AID 1224869); further: nearly all actives have a fitted effect of over 50% in size
# Outline: (§2)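 Tox21 screen in HEK293: membrane-impermeant cyanine dye fluoresces on binding dead-cell DNA; compound pinned 5 h post-seeding, plates held at 37 C, signal read repeatedly through 40 h.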
# [5] = qHTS RealTime-Glo MT Cell Viability Assay in HepG2 cells - 40 hour (AID 1224870); further: nearly all actives have a fitted effect of over 50% in size; further: potency means the concentration at half of the fitted maximal effect
# Outline: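 HepG2 cells mixed with RealTime-Glo MT reagents (NanoLuc plus cell-permeant prosubstrate) were seeded at 600 cells/well, incubated 5 h at 37 C/5% CO2, then pinned with compounds in DMSO; nonlytic luminescence tracked viability during 40 h treatment.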
# [6] = A CellTox Green Cytotoxicity Assay to monitor cytotoxicity in HEK293 cells - 40 hour (AID 1224871); further: nearly all actives have a fitted effect of over 45% in size; further: potency means the concentration at half of the fitted maximal effect
# Outline: as §2
# [7] = qHTS RealTime-Glo MT Cell Viability Assay in HEK293 cells - 16 hour (AID 1224872)
# Outline: as §1
# [8] = qHTS assay to identify small molecule antagonists of the estrogen related receptor (ERR) signaling pathway from Tox21 library (AID 1224848); further: nearly all actives have a fitted effect of over 50% in size
# Outline: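 First, 2,000 ERR cells per well were plated and held 6 h at 37 C/5% CO2. Next, compounds in DMSO were pinned in and left 18 h at 37 C. Finally, ONE-Glo was added and luminescence read after 30 min at room temperature.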
# [9] = qHTS assay to identify small molecule agonists of the estrogen related receptor (ERR) signaling pathway from Tox21 library (AID 1224849; calls by dose curve; further: nearly all actives have a fitted effect of over 15% in size)
# Outline: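 Tox21 compounds tested for ERR agonism in an NTP reporter cell line: 18 h treatment at 37 C, then ONE-Glo luminescence.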
compound,measurement,setting,value
CC(C)(C)C(=O)Oc1ccc(S(=O)(=O)Nc2ccccc2C(=O)NCC(=O)O)cc1,outcome,[1],inactive
same,outcome,[2],inactive
same,Potency,[3],inactive
same,outcome,[4],inactive
same,Potency,[5],inactive
same,Potency,[6],inactive
same,Potency,[7],inactive
COc1cc(C(=O)NCc2ccc(OCCN(C)C)cc2)cc(OC)c1OC,outcome,[1],inactive
same,outcome,[2],inactive
same,Potency,[3],inactive
same,Potency,[5],inactive
same,Potency,[6],inactive
same,Potency,[7],inactive
COc1cc(-c2ccc(=O)[nH]n2)ccc1OC(F)F,outcome,[1],inactive
same,outcome,[2],inactive
same,Potency,[3],inactive
same,outcome,[4],inactive
same,Potency,[5],inactive
same,Potency,[6],inactive
same,Potency,[7],inactive
C[N+](C)(C)CCCCCCCCCC[N+](C)(C)C,outcome,[1],inactive
same,outcome,[2],inactive
same,Potency,[3],inactive
same,Potency,[5],inactive
same,Potency,[6],inactive
same,Potency,[7],inactive
C1CCC2=NCCCN2CC1,outcome,[1],inactive
same,Potency,[3],inactive
same,outcome,[4],inactive
same,Potency,[5],inactive
same,Potency,[6],inactive
same,Potency,[7],inactive
CC(C)C(=O)OC(=O)C(C)C,outcome,[1],inactive
same,Potency,[3],inactive
same,outcome,[4],inactive
same,Potency,[5],inactive
same,Potency,[6],inactive
same,Potency,[7],inactive
CCN[C@@H]1C[C@H](N)[C@@H](OC2OC(CN)=CCC2N)[C@H](O)[C@H]1O[C@H]1OC[C@](C)(O)[C@H](NC)[C@H]1O (some centres undefined),"activity change, negative = cytotoxicity",[1],4.57% [at 0.582 µM]
same,"activity change, negative = cytotoxic",[3],4.65% [at 0.29 µM]
same,cytotoxicity,[4],3.58% [at 0.29 µM]
same,"activity change, negative = cytotoxic",[5],1.76% [at 0.29 µM]
same,cytotoxicity increase,[6],6.9% [at 0.29 µM]
same,"activity change, negative = cytotoxicity",[7],1.34% [at 0.29 µM]
CC[N+](C)(CC)CCOC(=O)C1c2ccccc2Oc2ccccc21,outcome,[1],inactive
same,Potency,[3],inactive
same,outcome,[4],inactive
same,Potency,[5],inactive
same,Potency,[6],inactive
same,Potency,[7],inactive
CO[Si](C)(OC)c1ccccc1,Potency,[8],inactive
same,outcome,[9],inactive
same,outcome,[2],inactive
same,Potency,[3],inactive
same,outcome,[4],inactive
same,Potency,[5],inactive
same,Potency,[6],inactive
same,Potency,[7],inactive
O=C(O)c1cn(C2CC2)c2cc(N3CCNCC3)c(F)cc2c1=O,outcome,[1],inactive
same,outcome,[2],inactive
same,Potency,[5],inactive
same,Potency,[6],inactive
same,Potency,[7],inactive
O=C(O)CCSCCC(=O)O,outcome,[1],inactive
same,Potency,[3],inactive
same,outcome,[4],inactive
same,Potency,[5],inactive
same,Potency,[6],inactive
same,Potency,[7],inactive
CC(C(=O)O)c1cccc(Oc2ccccc2)c1 (centres undefined),outcome,[1],inactive
same,Potency,[3],inactive
same,outcome,[4],inactive
same,Potency,[5],inactive
same,Potency,[6],inactive
same,Potency,[7],inactive
CCOC(=O)COc1cc(-n2ncc(C(F)(F)F)c(C)c2=O)c(F)cc1Cl,outcome,[1],inactive
same,outcome,[2],inactive
same,Potency,[3],inactive
same,Potency,[5],inactive
same,Potency,[6],inactive
same,Potency,[7],inactive
NCCCC[C@H](N[C@@H](CCc1ccccc1)C(=O)O)C(=O)N1CCC[C@H]1C(=O)O,outcome,[1],inactive
same,outcome,[2],inactive
same,Potency,[3],inactive
same,outcome,[4],inactive
same,Potency,[5],inactive
same,Potency,[6],inactive
same,Potency,[7],inactive
NC(=O)N1c2ccccc2CC(=O)c2ccccc21,outcome,[1],inactive
same,Potency,[3],inactive
same,outcome,[4],inactive
same,Potency,[5],inactive
same,Potency,[6],inactive
same,Potency,[7],inactive
CCO[Si](OCC)(OCC)c1ccccc1,Potency,[8],inactive
same,outcome,[9],inactive
same,outcome,[2],inactive
same,Potency,[3],inactive
same,Potency,[5],inactive
same,Potency,[6],inactive
same,Potency,[7],inactive
CCCCCCCCCCCCCCC(=O)O,outcome,[1],inactive
same,outcome,[2],inactive
same,Potency,[3],inactive
same,outcome,[4],inactive
same,Potency,[5],inactive
same,Potency,[6],inactive
same,Potency,[7],inactive
CCCn1cc[n+](C)c1C,outcome,[1],inactive
same,Potency,[3],inactive
same,outcome,[4],inactive
same,Potency,[5],45 µM (active)
same,Potency,[6],inactive
same,Potency,[7],inactive
CC[N+](CC)(CC)CCOc1cccc(OCC[N+](CC)(CC)CC)c1OCC[N+](CC)(CC)CC,outcome,[1],inactive
same,Potency,[3],inactive
same,Potency,[5],23.9 µM (active)
same,Potency,[6],inactive
same,Potency,[7],inactive
CN(C)[C@@H]1C(=O)C(C(=O)NCN2CCCC2)=C(O)[C@@]2(O)C(=O)C3=C(O)c4c(O)cccc4[C@@](C)(O)C3C[C@@H]12 (some centres undefined),outcome,[1],inactive
same,outcome,[2],inactive
same,Potency,[3],inactive
same,outcome,[4],inactive
same,Potency,[5],inactive
same,Potency,[6],inactive
same,Potency,[7],inactive
CCCO[Si](OCCC)(OCCC)OCCC,Potency,[8],inactive
same,outcome,[9],inactive
same,outcome,[2],inactive
same,Potency,[3],inactive
same,outcome,[4],inactive
same,Potency,[5],inactive
same,Potency,[6],inactive
same,Potency,[7],inactive
CC1=CC(=O)[C@H]2C[C@@H]1C2(C)C,outcome,[1],inactive
same,outcome,[2],inactive
same,Potency,[3],inactive
same,outcome,[4],inactive
same,Potency,[5],inactive
same,Potency,[6],inactive
same,Potency,[7],inactive
O=C(c1ccccc1)C1(O)CCCCC1,outcome,[1],inactive
same,Potency,[3],inactive
same,outcome,[4],inactive
same,Potency,[5],inactive
same,Potency,[6],inactive
same,Potency,[7],inactive
[O-][n+]1cccc(CO)c1,outcome,[1],inactive
same,outcome,[2],inactive
same,Potency,[3],inactive
same,outcome,[4],inactive
same,Potency,[5],inactive
same,Potency,[6],inactive
same,Potency,[7],inactive
C[N+]1(C)[C@@H]2CC(OC(=O)[C@H](CO)c3ccccc3)C[C@H]1[C@@H]1O[C@@H]12 (some centres undefined),outcome,[1],inactive
same,outcome,[4],inactive
same,Potency,[6],inactive
O=C(c1ccccc1O)c1ccccc1O,outcome,[1],inactive
same,outcome,[2],inactive
same,outcome,[4],inactive
same,Potency,[5],inactive
same,Potency,[6],48.5 µM (active)
Nc1ccccn1,outcome,[1],inactive
same,outcome,[2],inactive
same,Potency,[3],inactive
same,Potency,[5],inactive
same,Potency,[6],inactive
same,Potency,[7],inactive
CCCc1ncc(C[n+]2ccccc2C)c(N)n1,outcome,[1],inactive
same,Potency,[3],inactive
same,outcome,[4],inactive
same,Potency,[5],inactive
same,Potency,[6],inactive
same,Potency,[7],inactive
CCC(C)(CN(C)C)OC(=O)c1ccccc1 (centres undefined),outcome,[1],inactive
same,outcome,[2],inactive
same,Potency,[3],inactive
same,outcome,[4],inactive
same,Potency,[5],inactive
same,Potency,[6],inactive
same,Potency,[7],inactive
N[C@H](C(=O)O)[C@@H](O)c1ccc(O)c(O)c1,outcome,[1],inactive
same,Potency,[3],inactive
same,outcome,[4],inactive
same,Potency,[5],inactive
same,Potency,[6],inactive
same,Potency,[7],inactive
CC(C)NNC(=O)c1ccncc1,outcome,[1],inactive
same,outcome,[2],inactive
same,Potency,[3],inactive
same,outcome,[4],inactive
same,Potency,[5],inactive
same,Potency,[6],inactive
same,Potency,[7],inactive
